Each structure is given as a SMILES string. Compounds without any hit were thinned out: in the full panel of roughly 79,000, 15% have a hit. Unmarked numbers belong to inactive results. The source made the active and inactive calls. No stated cut-off is given here; in the data, active means growth inhibition above about 70%; inactive means the rest.

The text below walks through data of PubChem BioAssay (NCI).

Test [1] can be described thus: NCI Yeast Anticancer Drug Screen. Data for the rad50 strain (AID 155).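 Further: 0% = growth of vehicle-only cultures of the same strain.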 The conditions noted are these: S. cerevisiae rad50 strain growth inhibition; at 50.0 µM; hits give high values. The gist of the method:
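Compounds were tested on a yeast strain with an engineered DNA damage repair alteration; the reported value is growth inhibition normalised to vehicle treatment.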

A short description of test [2]: NCI Yeast Anticancer Drug Screen. Data for the mec2-1 strain (AID 157). The conditions noted are these: S. cerevisiae mec2-1 strain, at 50.0 µM, hits give high values. The method, boiled down:
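Yeast mec2-1 mutant treated with compound. Readout: growth inhibition vs vehicle controls.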

Test [3] can be described thus: NCI Yeast Anticancer Drug Screen. Data for the sgs1 mgt1 strain (AID 161).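 Further: 0% = growth of cultures given vehicle only.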 The conditions noted are these: S. cerevisiae sgs1 mgt1 strain, at 50.0 µM, hits give high values. The gist of the method:
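Genetically altered yeast, compound exposure, growth inhibition relative to vehicle.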

Test [4] can be described thus: NCI Yeast Anticancer Drug Screen. Data for the cln2 rad14 strain (AID 165).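 Further: 0% = growth equal to vehicle treated cultures.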 The following applies: S. cerevisiae cln2 rad14 strain, at 50.0 µM, hits give high values. The gist of the method:
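cln2 rad14 yeast strain; compound exposure; growth inhibition read vs vehicle controls.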

The nature of test [5]: NCI Yeast Anticancer Drug Screen. Data for the bub3 strain (AID 167). The conditions noted are these: S. cerevisiae bub3 mutant strain, at 50.0 µM, hits give high values. The method, boiled down:
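Growth of a checkpoint-deficient yeast mutant is measured after compound exposure. Values represent inhibition relative to vehicle.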

Test [6] is described as follows: NCI Yeast Anticancer Drug Screen. Data for the mlh1 rad18 strain (AID 175). The following applies: S. cerevisiae mlh1 rad18 strain growth inhibition; at 50.0 µM; hits give high values. The gist of the method: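 Yeast w/ defined DNA-repair lesions; compound exposure; growth vs vehicle controls → % inhibition.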

For `NC(N)=N/N=C/c1c(Cl)nc2sccn12`, the growth inhibition in test [1] is -11.4%; in test [2], -64.8%; in test [3] it was -17.5%; in test [4], -30.3%; in test [5] it was -8.8%; in test [6], -5.6%.
With `O=C(CCC(=O)Oc1ccccc1)Oc1ccccc1`, the growth inhibition was -15.9% in test [1]; -1.1% in test [2]; -31.6% in test [3]; 3.2% in test [4]; 28.3% in test [5]; 13.7% in test [6].
As for `Cc1ccc(S(=O)(=O)Oc2nc3nc4ccccc4nc3nc2OS(=O)(=O)c2ccc(C)cc2)cc1`, the growth inhibition in test [1] was -3.5%; in test [2] it was -2%; in test [3] it was 3.7%; in test [4] it was -10.5%; in test [5], 3.5%; in test [6] it was -3.95%.
Regarding `C1CSCCSCCSCCS1`, the growth inhibition is -1.15% in test [1]; -2.55% in test [2]; -0.85% in test [3]; -12.4% in test [4]; -0.4% in test [5]; -11.9% in test [6].
In the case of `C/C=C/C(=O)OCCc1ccccc1`, the growth inhibition in test [1] was 21.8%; in test [2], 3.4%; in test [3], 3.75%; in test [4], -5.5%; in test [5], 12.8%; in test [6] it was 27.5%.
Regarding `C[C@@H](O)[C@H](NSc1ccccc1[N+](=O)[O-])C(=O)NCCc1nc(-c2nc(C(=O)NCCCBr)cs2)cs1`, the growth inhibition in test [1] is -0.8%; in test [2], 2.35%; in test [3], -2.1%; in test [4], -21.5%; in test [5] it was 1.55%; in test [6], 13%.
Consider `c1nnco1`, for which the growth inhibition in test [1] was -4.2%; in test [2], 0.75%; in test [3], -2.5%; in test [4], 5.5%; in test [5] it was 6.85%; in test [6], -18.2%.
As to `O=c1[nH]c2nc3ccccc3c(=O)n2/c1=C/c1ccc(O)cc1`, the growth inhibition in test [1] was 9.6%; in test [2], 2.3%; in test [3], -12%; in test [4], 8.95%; in test [5] it was 7.3%; in test [6], -19.8%.
Turning to `CCc1ccc(N=Nc2ccc(Br)cc2)cc1`, the growth inhibition was 8.85% in test [1]; -18% in test [2]; -4.95% in test [3]; 6.85% in test [4]; 2.85% in test [5]; -10.3% in test [6].
In the case of `O=CCC(=O)c1ccc(Br)cc1`, the growth inhibition in test [1] is 8.95%; in test [2], 3.15%; in test [3] it was 2.3%; in test [4] it was 2.45%; in test [5] it was -11.7%; in test [6] it was 6.85%.
For the compound `CC1=C(C(=O)Nc2ccc([N+](=O)[O-])cc2)C(c2cccc([N+](=O)[O-])c2)C(C(=O)Nc2ccc([N+](=O)[O-])cc2)=C(C)N1`, the growth inhibition in test [1] was -9.25%; in test [2], -4.4%; in test [3], 12.9%; in test [4], -17.1%; in test [5], -15.3%; in test [6], -15.1%.
For `COc1ccc2c(c1)CC1(CC2)NCC(=O)NC1=O` (stereo unspecified), the growth inhibition was 7.9% in test [1]; 15.6% in test [2]; -11.8% in test [3]; -2% in test [4]; 5.8% in test [5]; 12.4% in test [6].
For `O=C1OC(c2ccc(Cl)cc2)=C/C1=C/c1ccccn1`, the growth inhibition in test [1] is -1.4%; in test [2], 10%; in test [3], 5.2%; in test [4], -34%; in test [5], 4.55%; in test [6], 11.3%.
Consider `C/C(=C(/C)c1cc[n+](C)cc1)c1cc[n+](C)cc1`, for which the growth inhibition was 74.4% (active) in test [1]; 60.6% in test [2]; 67% in test [3]; 44.4% in test [4]; 56.3% in test [5]; 68.5% in test [6].
Turning to `O=C(Nc1cc([N+](=O)[O-])ccc1Cl)c1ccc(F)cc1`, the growth inhibition in test [1] is 13.2%; in test [2] it was 6.4%; in test [3], 14.6%; in test [4] it was 17.8%; in test [5], 28.9%; in test [6], 19.8%.
For `CCC(Cl)COP(=O)(OCC(Cl)CC)O/C(C)=C(/C)P(=O)(OCC(Cl)CC)OCC(Cl)CC` (stereo unspecified), the growth inhibition in test [1] was 32.9%; in test [2] it was 29.6%; in test [3] it was 42.4%; in test [4] it was 47.1%; in test [5], 8.6%; in test [6] it was 69%.
Turning to `OCC(OC/C=C/CCl)c1ccc(Cl)cc1` (stereo unspecified), the growth inhibition in test [1] is -6.75%; in test [2], 8.7%; in test [3], 0.2%; in test [4], -0.15%; in test [5], -9.5%; in test [6], -15.9%.
Turning to `Nc1ccc(N(C(=O)c2ccccc2)C(=O)c2ccccc2)c(-c2ccccc2)c1`, the growth inhibition in test [1] was 19.9%; in test [2], 8.95%; in test [3], 6.15%; in test [4], 3.35%; in test [5], 11.1%; in test [6], 22.9%.
For the compound `O=C1C=C2CCC[C@H]3OC(=O)C[C@@]23CC1`, the growth inhibition in test [1] was 12.4%; in test [2], 16.2%; in test [3], 35.3%; in test [4], 28.4%; in test [5], -0.95%; in test [6], 27.4%.
As to `COc1cc2c3c(c1)SC(C)C(=O)N3CCN2` (stereo unspecified), the growth inhibition in test [1] is -7.85%; in test [2] it was -19.9%; in test [3], 2.55%; in test [4], 10.2%; in test [5] it was -3.5%; in test [6] it was 6.55%.
On to `Nc1cc(C(F)(F)F)ccc1[N+](=O)[O-]`, for which the growth inhibition in test [1] is 14.2%; in test [2], -10.2%; in test [3] it was 8%; in test [4], -7.25%; in test [5] it was 8.85%; in test [6], 22.4%.
